Data as given in PubChem BioAssay (NCATS).
Results filed as inconclusive are left out. Entries that show only a call come without a potency. The source made the active and inactive calls. Unless noted, calls follow the shape of the dose curve; as a rule, active = well fitted curve in the direction sought with a large enough effect; inconclusive = small, poorly fitted or top-dose-only effect, or another doubt; inactive = no such curve, though single readings can be large; an effect the other way counts as inactive or inconclusive.

Legend:
[1] = target: Voltage-gated inwardly rectifying potassium channel KCNH2 (Homo sapiens) (UniProt Q12809); experiment: qHTS Assay for Small Molecule Inhibitors of the Human hERG Channel Activity (AID 588834);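 also: lower thallium flux fluorescence means stronger hERG block; nearly all actives have a fitted effect of over 50% in size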; also: potency is read from the fitted curve at half-maximal effect
Voltage-gated inwardly rectifying potassium channel KCNH2 (Homo sapiens), sequence (Q12809 whole entry, looked up): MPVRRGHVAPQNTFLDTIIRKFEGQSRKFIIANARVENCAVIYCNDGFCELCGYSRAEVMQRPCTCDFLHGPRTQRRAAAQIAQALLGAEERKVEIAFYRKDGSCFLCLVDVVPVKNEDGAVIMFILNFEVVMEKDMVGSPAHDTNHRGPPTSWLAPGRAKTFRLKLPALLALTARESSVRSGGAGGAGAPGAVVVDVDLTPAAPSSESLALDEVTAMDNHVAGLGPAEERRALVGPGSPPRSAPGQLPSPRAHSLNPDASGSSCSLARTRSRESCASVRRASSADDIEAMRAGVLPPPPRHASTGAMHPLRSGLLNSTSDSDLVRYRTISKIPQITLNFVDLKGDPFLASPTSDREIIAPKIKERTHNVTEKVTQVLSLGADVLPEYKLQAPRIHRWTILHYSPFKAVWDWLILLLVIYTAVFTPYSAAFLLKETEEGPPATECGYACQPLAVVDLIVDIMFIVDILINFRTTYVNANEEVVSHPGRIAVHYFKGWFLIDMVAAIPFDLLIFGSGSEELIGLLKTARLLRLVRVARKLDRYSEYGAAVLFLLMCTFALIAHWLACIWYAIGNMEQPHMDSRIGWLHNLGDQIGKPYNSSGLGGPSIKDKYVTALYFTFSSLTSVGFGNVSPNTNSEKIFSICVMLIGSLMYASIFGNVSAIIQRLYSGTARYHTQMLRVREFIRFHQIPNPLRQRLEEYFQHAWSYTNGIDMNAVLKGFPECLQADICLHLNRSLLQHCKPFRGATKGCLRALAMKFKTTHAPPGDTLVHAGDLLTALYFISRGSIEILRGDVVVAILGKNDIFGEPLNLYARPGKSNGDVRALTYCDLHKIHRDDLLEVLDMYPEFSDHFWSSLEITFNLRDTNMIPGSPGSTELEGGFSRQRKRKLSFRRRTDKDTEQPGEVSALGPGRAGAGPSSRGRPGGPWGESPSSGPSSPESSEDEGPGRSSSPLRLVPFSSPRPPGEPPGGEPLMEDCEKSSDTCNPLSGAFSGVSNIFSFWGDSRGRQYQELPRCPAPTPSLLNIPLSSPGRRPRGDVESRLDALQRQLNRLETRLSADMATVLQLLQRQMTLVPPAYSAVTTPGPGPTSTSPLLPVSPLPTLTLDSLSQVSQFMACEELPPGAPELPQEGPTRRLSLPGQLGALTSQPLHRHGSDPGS
Procedure, shortened: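 Cells were infected with hERG-BacMam virus for 4 hrs at room temperature, grown overnight, then seeded at 2000/well. After dye loading and roughly 10 min compound treatment, thallium influx was triggered and fluorescence recorded.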

[2] = target: Luciferin 4-monooxygenase (Photinus pyralis) (UniProt P08659); experiment: Biochemical firefly luciferase enzyme assay for NPC (AID 624030);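 also: purified P. pyralis luciferase at 10 nM with luciferin and ATP substrate; series mostly up to about 59 µM; nearly all actives have a fitted effect of over 70% in size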
Luciferin 4-monooxygenase (Photinus pyralis), sequence (P08659 whole entry, looked up): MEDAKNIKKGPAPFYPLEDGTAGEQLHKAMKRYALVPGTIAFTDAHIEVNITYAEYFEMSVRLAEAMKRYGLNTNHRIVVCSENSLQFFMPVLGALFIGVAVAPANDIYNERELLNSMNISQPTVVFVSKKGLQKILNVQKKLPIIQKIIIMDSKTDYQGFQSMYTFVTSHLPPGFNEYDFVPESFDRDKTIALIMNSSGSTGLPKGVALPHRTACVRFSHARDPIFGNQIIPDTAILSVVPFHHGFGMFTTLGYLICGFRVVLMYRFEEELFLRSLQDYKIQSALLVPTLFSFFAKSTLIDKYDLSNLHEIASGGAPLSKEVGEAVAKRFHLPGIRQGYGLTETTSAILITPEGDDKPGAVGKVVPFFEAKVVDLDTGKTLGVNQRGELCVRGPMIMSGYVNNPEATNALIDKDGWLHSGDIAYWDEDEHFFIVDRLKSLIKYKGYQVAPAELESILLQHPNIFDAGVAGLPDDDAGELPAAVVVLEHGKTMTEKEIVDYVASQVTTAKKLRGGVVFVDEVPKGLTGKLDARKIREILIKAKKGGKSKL
Procedure, shortened: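 Purified P. pyralis luciferase at 10 nM in 50 mM Tris Acetate (final), luminescence read within 5 minutes of enzyme addition to compounds. Activity normalised to PTC124 versus DMSO; concentration-response curves classed by r2, magnitude and activity.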

[3] = S16 Schwann cell PMP22 intronic element firefly luciferase assay (AID 624032); also: nearly all actives have a fitted effect of over 30% in size; also: potency is read from the fitted curve at half-maximal effect
Procedure, shortened: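 Rat S16 Schwann cells stably carrying firefly luciferase driven by a PMP22 intronic element, in 10% FBS, treated 24 h at 37 C. ONE-Glo luminescence normalized to PTC124 control and DMSO (0%); curves classed by r2, magnitude and activity.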

[4] = S16 Schwann cell PMP22 intronic element beta-lactamase assay (AID 624044; calls by dose curve; also: nearly all actives have a fitted effect of over 15% in size; also: potency is read from the fitted curve at half-maximal effect)
Procedure, shortened: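 Beta-lactamase reporter under a PMP22 intronic regulatory element in stable S16 rat Schwann cells; 24 h compound exposure. 460 nm blue signal normalized between DMSO (0%) and potassium clavulanate, with 535 nm FRET tracking viability; curves classed by r2 and response.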

[5] = S16 Schwann cell viability assay (CellTiter-Glo assay) (AID 624031); also: nearly all actives have a fitted effect of over 70% in size; also: potency is read from the fitted curve at half-maximal effect
Procedure, shortened: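 CellTiter-Glo ATP luminescence counter-screen in untransfected S16 rat Schwann cells, 24h compound exposure at 37 degree Celsius after overnight seeding (500-750 cells/well); response scaled between cell-free wells and DMSO (0% activity), curves classed by r2 and magnitude.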

[6] = target: Glutaminase kidney isoform, mitochondrial (Homo sapiens) (UniProt O94925); experiment: qHTS for Inhibitors of Glutaminase (GLS): LOPAC Validation (AID 624146);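 also: glutamate product detected by oxidase and peroxidase coupled Amplex red fluorescence gain; series mostly up to about 46 µM; nearly all actives have a fitted effect of over 60% in size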
Glutaminase kidney isoform, mitochondrial (Homo sapiens), sequence (O94925 whole entry, looked up, canonical isoform): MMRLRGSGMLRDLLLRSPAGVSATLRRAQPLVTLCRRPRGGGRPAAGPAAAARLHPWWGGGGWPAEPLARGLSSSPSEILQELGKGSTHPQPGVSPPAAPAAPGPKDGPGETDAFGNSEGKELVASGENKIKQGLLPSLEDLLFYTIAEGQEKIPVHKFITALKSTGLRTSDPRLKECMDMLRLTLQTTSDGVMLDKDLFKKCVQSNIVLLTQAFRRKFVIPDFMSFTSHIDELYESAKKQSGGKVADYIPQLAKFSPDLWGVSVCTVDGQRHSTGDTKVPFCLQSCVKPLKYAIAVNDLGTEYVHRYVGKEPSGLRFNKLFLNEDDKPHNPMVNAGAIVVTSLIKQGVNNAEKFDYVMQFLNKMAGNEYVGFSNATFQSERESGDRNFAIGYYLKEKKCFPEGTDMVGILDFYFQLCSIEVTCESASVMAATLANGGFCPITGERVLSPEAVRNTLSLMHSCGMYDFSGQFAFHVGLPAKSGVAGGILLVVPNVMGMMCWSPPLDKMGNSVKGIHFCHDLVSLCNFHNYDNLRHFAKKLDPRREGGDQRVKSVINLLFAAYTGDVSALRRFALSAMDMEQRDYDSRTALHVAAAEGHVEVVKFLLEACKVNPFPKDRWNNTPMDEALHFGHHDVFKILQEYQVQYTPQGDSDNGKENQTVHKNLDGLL
Procedure, shortened: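 Two-point fluorescence kinetic (t0, 30 min RT) for hKGA; glutamate detected via glutamate oxidase–HRP–Amplex Red. Substrate: 1 mM L-glutamine solution; buffer 45 mM KH2PO4, pH 8.2.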

[7] = qHTS of Trypanosoma Brucei Inhibitors: LOPAC Validation (AID 624147)
Procedure, shortened: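 T. brucei PYK with substrate was exposed to pin-transferred compounds across a concentration series, then started with 130 uM ADP (final). After 45 min at room temperature, Kinase-Glo Plus luminescence was read, normalized and curve-fitted.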

[8] = target: Glucagon-like peptide 1 receptor (Homo sapiens) (UniProt P43220); experiment: qHTS of GLP-1 Receptor Agonists: LOPAC Validation (AID 624148);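 also: higher luminescence signal means agonism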
Glucagon-like peptide 1 receptor (Homo sapiens), sequence (P43220 whole entry, looked up): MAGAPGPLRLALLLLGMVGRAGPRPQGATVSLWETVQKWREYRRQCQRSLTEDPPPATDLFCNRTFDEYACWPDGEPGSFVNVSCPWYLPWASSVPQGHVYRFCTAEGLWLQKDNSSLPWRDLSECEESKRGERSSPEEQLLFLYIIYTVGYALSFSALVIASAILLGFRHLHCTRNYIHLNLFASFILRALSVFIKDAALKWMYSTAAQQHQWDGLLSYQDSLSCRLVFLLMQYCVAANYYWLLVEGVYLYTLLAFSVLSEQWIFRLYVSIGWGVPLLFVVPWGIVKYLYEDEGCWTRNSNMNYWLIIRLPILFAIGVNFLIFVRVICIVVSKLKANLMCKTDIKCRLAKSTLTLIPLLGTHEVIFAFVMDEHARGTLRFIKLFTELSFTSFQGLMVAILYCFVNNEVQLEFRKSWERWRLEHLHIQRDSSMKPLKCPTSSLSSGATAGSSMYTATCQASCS
Procedure, shortened: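 HEK293 cells stably co-expressing GLP-1R and a cAMP-responsive luciferase reporter, plated 12 hours before compound, then incubated 4-6 hr at 37 deg C. Luminescence read 12 min after detection reagent.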

[9] = qHTS of Nrf2 Activators: LOPAC Validation (AID 624149)
Procedure, shortened: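 Following overnight seeding in 5% FBS OPTI-MEM, AREc32_Fluc cells receive compounds for a 24 hr incubation at 37 deg C with 5% CO2. Steady-Glo is added, and after 30 min at RT luminescence is recorded.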

O=[N+]([O-])c1cccc(S(=O)(=O)NCCNS(=O)(=O)c2cccc([N+](=O)[O-])c2)c1
Potency [1]: inactive | Potency [2]: inactive | Potency [3]: inactive | Potency [4]: inactive

O=c1[nH]c(=O)n([C@H]2C[C@H](O)[C@@H](CO)O2)cc1F
Potency [1]: inactive | Potency [2]: inactive | Potency [5]: inactive | Potency [4]: 0.0056 µM (active)

CCOc1cc(OCC)c(C(=O)CCC(=O)O)cc1OCC
Potency [1]: inactive | Potency [5]: inactive

CNCCCCOc1ccccc1Cc1ccccc1
Potency [1]: 6.31 µM (active) | Potency [2]: inactive | Potency [5]: 28.7 µM (active) | Potency [4]: inactive

Cc1ccc2c(Br)cc(Br)c(O)c2n1
Potency [1]: inactive | Potency [2]: inactive | Potency [3]: inactive | Potency [4]: 17.8 µM (active)

CN=C(N)NCCC[C@H](N)C(=O)O
Potency [1]: inactive | Potency [2]: inactive | outcome [6]: inactive | outcome [7]: inactive | outcome [8]: inactive | outcome [9]: inactive

CCc1oc2ccccc2c1C(=O)c1cc(Br)c(O)c(Br)c1
Potency [1]: inactive | Potency [5]: inactive | Potency [3]: inactive

Cl/C(=C\n1cncn1)c1ccc(Cl)cc1Cl
Potency [1]: inactive | Potency [2]: inactive | Potency [3]: inactive

COc1ccccc1N1CCN(CCCCNC(=O)c2ccc(-c3ccc(C(C)=O)cc3)cc2)CC1
Potency [1]: 1.26 µM (active) | Potency [2]: inactive | Potency [3]: inactive

C#C[C@]1(OC(C)=O)CC[C@H]2[C@@H]3CCC4=C/C(=N/O)CC[C@@H]4[C@H]3CC[C@@]21CC
Potency [1]: inactive | Potency [2]: inactive | Potency [3]: 8.09 µM (active)

CCN(CC)CCOc1ccccc1C(=O)CCc1ccccc1
Potency [1]: 1.12 µM (active) | Potency [2]: inactive | Potency [3]: inactive | Potency [4]: inactive

CN(CCCN1c2ccccc2CCc2ccccc21)CC(=O)c1ccc(Cl)cc1
Potency [1]: 5.01 µM (active) | Potency [2]: inactive | Potency [4]: inactive
